# Screening results as filed in PubChem.
# An excerpt weighted towards active compounds, which were near 3.2% of everything screened.
# Tau FP inhib: blocks human tau fibril formation measured by polarization; Potency, µM (highest dose often 57.7 µM), for inactives: at the highest dose activity, negative = inhibition, most hits filed as inhibitors; K18 P301L tau heparin fibrillization, Alexa594 FP, 6 h; 280,000 compounds, 0.39% hits; note: nearly all actives have a fitted effect of over 55% in size
# Target sequence (P10636 561-689 P618L limits assumed): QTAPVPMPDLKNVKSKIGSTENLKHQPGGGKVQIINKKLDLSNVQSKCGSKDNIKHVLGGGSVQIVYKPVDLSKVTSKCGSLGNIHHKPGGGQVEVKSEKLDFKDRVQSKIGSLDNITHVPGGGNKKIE
#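 FP of Alexa 594-tau after heparin (20 uM) induction. Substrate: human K18 P301L, 15 uM unlabeled, 0.24 uM labeled. Buffer 100 mM sodium acetate pH 7. 6 hr, 37 C.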
# Tau fluor cs: counter-screen for tau fibril formation inhibitors | 280,000 compounds, 0.93% hits | AID 1463 | Potency, µM (highest dose often 57.7 µM), for inactives: at the highest dose activity change, negative = decrease | tau K18 P301L Alexa594 fluorescence, heparin fibrillization; note: nearly all actives have a fitted effect of over 55% in size
#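 Human K18 P301L tau (15 uM unlabeled plus 0.24 uM Alexa 594-labeled, final) in 100 mM sodium acetate pH 7 was mixed with compound and 20 uM heparin and incubated 6 hr at 37 C.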
# TR SRC2 fluor cs: alters Texas Red total fluorescence, flagging assay interference; TRb/SRC2 Texas Red total fluorescence interference; Potency, µM (titrated, usually from 106 µM), for the others: at the highest dose fluorescence change, negative = quenching; 280,000 compounds, 0.29% hits; active = well fitted curve in either direction with a large enough effect; inconclusive = small, poorly fitted or top-dose-only effect
#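 Human TRb ligand-binding domain at 0.6 uM with 20 nM Texas Red SRC2 peptide in Tris buffer containing 1 uM T3 and 5% DMSO, incubated with compound 5 h at ambient temperature. Total fluorescence (555/632 nm) calculated as parallel + 2 × perpendicular.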
# TRb-SRC2 inh: inhibitors of human thyroid hormone receptor beta-SRC2 interaction | P10828 | TRbeta-SRC2 peptide binding, fluorescence polarization; receptor liganded with 1 µM T3 | Potency, µM (series often up to 106 µM), inactives show top-dose activity change, negative = inhibition, most hits filed as inhibitors | 280,000 compounds, 0.065% hits | AID 1469;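 note: plate controls were bound peptide for no effect and peptide without receptor for full effect; nearly all actives have a fitted effect of over 50% in size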
# Target sequence (P10828 whole entry, looked up): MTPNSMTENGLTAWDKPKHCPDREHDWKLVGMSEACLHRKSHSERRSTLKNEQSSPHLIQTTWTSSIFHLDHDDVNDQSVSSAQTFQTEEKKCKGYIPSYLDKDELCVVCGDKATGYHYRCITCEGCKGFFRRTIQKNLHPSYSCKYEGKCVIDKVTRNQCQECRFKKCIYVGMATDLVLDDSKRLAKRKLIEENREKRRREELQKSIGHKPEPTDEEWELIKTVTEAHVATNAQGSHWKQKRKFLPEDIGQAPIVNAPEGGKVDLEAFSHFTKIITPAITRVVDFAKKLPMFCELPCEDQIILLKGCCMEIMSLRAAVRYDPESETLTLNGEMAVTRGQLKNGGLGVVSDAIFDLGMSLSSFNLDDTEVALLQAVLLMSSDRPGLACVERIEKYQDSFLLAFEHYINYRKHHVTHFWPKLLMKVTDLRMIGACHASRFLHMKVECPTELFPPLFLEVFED
#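 Fluorescence polarization of 20 nM Texas Red SRC2 peptide with 0.6 uM human TRb ligand-binding domain, in Tris buffer with 1uM T3 and 5% DMSO. Incubated 5 hr ambient; normalized to unbound and bound controls.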
# RGS12 GoLoco inh: blocks human Gai1 binding to RGS12 GoLoco peptide, red readout. Potency, µM (titrated, usually from 61.6 µM), without a hit: at the highest dose activity, negative = inhibition, most hits filed as inhibitors. P63096. Gai1:RGS12 GoLoco peptide FP, rhodamine, 10 min. 230,000 compounds, 0.44% hits; active = well fitted inhibition curve with a large enough effect, not every such curve was filed as active; inactive = no such curve, though single readings can be large or run the other way; note: nearly all actives have a fitted effect of over 30% in size
# Tau ThT inhib: tau fibrillization inhibition (ThT binding) | 270,000 compounds, 2.1% hits | recombinant tau K18 P301L, heparin-induced fibrillization, ThT fluorescence | P10636 | AID 1460 | Potency, µM (doses to about 57.4 µM), for the others: at the top dose activity, negative = inhibition, most hits filed as inhibitors; note: nearly all actives have a fitted effect of over 55% in size
#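 ThT emission at 510 nm, taken 1 hr after adding 30 uM dye, quantifies aggregates formed when 20 uM heparin acts on human tau K18 P301L for 6 hr at 37 C.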
# Numbers without * were called inactive; ? = inconclusive; · = not tested or not shown; [ ] = dose if it differs, or a comment. Unless noted, calls come from the whole dose curve; as a rule, active = well fitted curve in the direction sought with a large enough effect; inconclusive = small, poorly fitted or top-dose-only effect, or another doubt; inactive = no such curve, though single readings can be large; an effect the other way counts as inactive or inconclusive. Unless noted, % is set by controls: 0 for no effect and ±100 for the full control effect; potency is the fitted concentration of half-maximal effect.
SMILES,Tau FP inhib,Tau fluor cs,TR SRC2 fluor cs,TRb-SRC2 inh,RGS12 GoLoco inh,Tau ThT inhib
CCOC(=O)/C=C(C)\C=C\c1c[nH]c2ccccc12,15%,14µM*[quencher],-3%,8%,11%,?
NS(=O)(=O)c1cc(C(=O)O)c(O)c2ccccc12,·,·,·,·,4%[14.2 µM],·
COc1cc(NC(=O)c2cc(S(=O)(=O)N3CCc4ccccc43)cn2C)cc(OC)c1OC,14%,?,0%,-7%,·,-4%
COC(=O)N1C(C)=Cc2ccccc2C1C/C(C)=C/C(C)=O (configuration not stated),9%,-3%,-2%,4%,-4%,-1%
COc1ccc2[nH]cc(CCNC(=O)Nc3c(C)cccc3C)c2c1,8%,-18%,-3%,0%,·,-11%
CCCC1(C(=O)OC)C=C2C(=C(C(C)C)C(=O)C2C)CN1 (configuration not stated),3%,-5%,-5%,5%,-1%,-15%
CCOc1ccc(Nc2nc(C)c(NC(=O)c3cccc(F)c3)c(Nc3ccc(OCC)cc3)n2)cc1,10%,7.9µM*[quencher],-2%,6%,·,?
O=C(N/N=C/c1ccc(Sc2ccccn2)o1)c1cc2ccccc2cc1O,-1%,?,32µM*[quencher],?,1%,14µM*
Oc1cccc(NC(=S)N=Nc2c(O)[nH]c3ccccc23)c1,4%,?,?,20%,16%,10µM*
O=C(O)/C=C/c1cn(-c2ccccc2)nc1-c1ccc(-c2ccc([N+](=O)[O-])cc2)o1,-1%,?,-8%,-4%,1%,1.1µM*
Cc1ccc(CCCC(=O)O)cc1C,·,·,·,·,9%[14.2 µM],·
Cc1nc2ccccc2c(=O)n1/N=C/c1ccc([N+](=O)[O-])o1,?,?,-4%,-6%,7%,28µM*
COc1ccc(-c2[nH]c(-c3ccccc3)nc2SCC(=O)NC2CCCC2)cc1,?,25µM*[quencher],-4%,1%,10%,?
COc1cc(/C=N/Nc2nnc3c(n2)[nH]c2ccccc23)ccc1O,6%,-24%,1%,8%,-5%,0.71µM*
O=C(NCCN1CCN(c2cccc(Cl)c2)CC1)c1ccc(CSc2nc3ccncc3[nH]2)cc1,?,?,0%,5%,-20%,?
Cc1c(Br)c(=O)oc2c(Br)c(O)c(O)cc12,?,?,-9%,-6%,-13%,13µM*
Cc1ccc(C(=O)c2ccccc2C(=O)OCC(=O)Nc2cccc([N+](=O)[O-])c2)cc1,?,16µM*[quencher],2%,2%,9%,-18%
CC(C)(C)c1ccc(C(=O)NC(=S)Nc2ccc(N3CCOCC3)cc2)cc1,2%,-24%,2%,-13%,10%,?
Cc1ccc(-c2nn(-c3ccccc3)cc2C(=O)Nc2ccc(C)c(S(=O)(=O)N3CCOCC3)c2)cc1,16µM*,?,4%,1%,4%,-1%
COc1ccccc1Nc1nc(C)cs1,?,?,0%,8%,0%,22µM*
CC(=O)c1ccc(S(=O)(=O)N2CCCC2)cc1,-8%,-14%,-6%,-4%,1%,?
O=C(NCCO)c1ccc2nc(-c3ccco3)c(-c3ccco3)nc2c1,?,14µM*[quencher],?,7%,-11%,16µM*
CN1c2cccc3cccc(c23)N(C)C1(C)C,-6%,?,1%,-24%,-26%,?
CNc1ccc(Br)cc(C(=O)/C=C/c2ccc3c(c2)OCO3)c1=O,?,?,-9%,8%,69%,13µM*
CCN1CCN(C(=O)c2nn(-c3ccccc3)c(=O)c3ccccc23)CC1,-1%,-6%,0%,4%,-1%,-3%
SMILES,Tau FP inhib,Tau fluor cs,TR SRC2 fluor cs,TRb-SRC2 inh,RGS12 GoLoco inh,Tau ThT inhib
Cc1c(/C=N/Nc2ccc([N+](=O)[O-])cn2)c2ccccc2n1Cc1ccccc1,8%,?,1%,1%,15%,?
CN1CCN(CN2C(=O)C3C4C=CC(C3C2=O)C2C3C(=O)N(CN5CCN(C)CC5)C(=O)C3C42)CC1 (configuration not stated),·,·,·,·,-1%[14.2 µM],·
Cn1c(/C=N/O)nc2ccccc21,6%,1%,-1%,0%,-3%,-6%
COc1ccccc1CNc1nc2nc(C)c(Cl)c(C)n2n1,-7%,-7%,0.022µM*[quencher],-18%[53 µM],·,-4%
Cc1c(CNC(C)CCc2ccccc2)c(C(=O)O)c(C)n1Cc1ccc(F)cc1Cl (configuration not stated),-6%,-8%,-1%,1%,·,-5%
Nc1cc(N2CCCCC2)c([N+](=O)[O-])cc1Cl,-15%,7%,2%,15%,-6%,13%
CN1CCN(C(=O)C2CCCCC2)CC1,·,·,1%,0%,·,·
O=C(O)[C@@H]1CCCN1Cc1cc2ccccc2c2ccccc12,·,·,·,·,7%[14.2 µM],·
CCOC(=O)c1c(N)sc(C)c1-c1ccccc1,?,?,-4%,-7%,-1%,-7%
CC(=O)Oc1cccc(/C=C2\Sc3ccccc3C2=O)c1,-8%,?,-7%,5%,7%,10µM*
C[C@@H]1/C=C\CC(=O)OC[C@H](C)C(=O)N[C@@H](C)C(=O)OC1,-3%[11.6 µM],-7%[11.6 µM],0%[11.2 µM],5%[11.2 µM],·,-6%[11.5 µM]
O=C(Nc1nc(-c2ccccc2)cs1)c1cccc([N+](=O)[O-])c1,14%,16µM*[quencher],-4%,-5%,4%,?
Cc1nnc(N/N=C/c2ccc(-c3ccccc3F)o2)n1N,-6%,?,1%,1%,7%,13µM*
CCCCn1c(NCc2ccccc2O)nc2ccccc21,8%,-28%,2%,-5%,8%,?
Cc1ccc2nc(N/N=C\c3cccc(C)n3)cc(C)c2c1,·,·,·,·,11%[14.2 µM],·
C=CC[n+]1c(/C=C2\C=Cc3cc(C)ccc3N2CC)ccc2ccccc21,-2%,14µM*[fluorescent],-1%,5%,223%,3.5µM*
COc1ccc(C2CC(=O)N3CN(C4CCCCC4)CSC3=C2C#N)cc1 (configuration not stated),?,-19%,-1%,3%,·,18µM*
